A short description of assay [1]: NCI Yeast Anticancer Drug Screen. Data for the rad50 strain (AID 155).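 Note: 0% = growth of vehicle-only cultures of the same strain.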 To be noted: S. cerevisiae rad50 strain growth inhibition; at 50.0 µM; active compounds read high. The gist of the method:
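DNA repair mutant yeast, compound exposure, growth read-out; inhibition is taken relative to vehicle.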

Assay [2] in a line: NCI Yeast Anticancer Drug Screen. Data for the mec2-1 strain (AID 157). To be noted: S. cerevisiae mec2-1 strain, at 50.0 µM, active compounds read high. The gist of the method: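 Using mec2-1 yeast: add compound, measure growth, express inhibition versus vehicle-treated cultures.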
Assay [3] is described as follows: NCI Yeast Anticancer Drug Screen. Data for the sgs1 mgt1 strain (AID 161).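 Note: 0% = growth of cultures given vehicle only.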 The following applies: S. cerevisiae sgs1 mgt1 strain, at 50.0 µM, active compounds read high. The gist of the method: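 Compounds are added to genetically altered yeast, and growth is compared with cultures given vehicle alone to give percent inhibition.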
Assay [4] can be described thus: NCI Yeast Anticancer Drug Screen. Data for the cln2 rad14 strain (AID 165).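 Note: 0% = growth equal to vehicle treated cultures.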 To be noted: S. cerevisiae cln2 rad14 strain, at 50.0 µM, active compounds read high. The essentials:
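Yeast strain cln2 rad14, bearing defects in cell cycle control and DNA repair, serves as the test system; values reflect growth inhibition compared with vehicle.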

Assay [5] can be described thus: NCI Yeast Anticancer Drug Screen. Data for the bub3 strain (AID 167). The following applies: S. cerevisiae bub3 mutant strain, at 50.0 µM, active compounds read high. The gist of the method:
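In this screen, a yeast mutant lacking normal mitotic checkpoint function is challenged with compound. Relative growth versus vehicle gives the inhibition value.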

Assay [6] in a line: NCI Yeast Anticancer Drug Screen. Data for the mlh1 rad18 strain (AID 175). To be noted: S. cerevisiae mlh1 rad18 strain growth inhibition; at 50.0 µM; active compounds read high. The essentials:
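Steps: expose repair-defective yeast to compound; measure growth; express inhibition against vehicle-treated controls.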

About 79,000 compounds went through this panel and 15% of them were active in at least one assay; those are over-represented in the sample as a whole. Unmarked numbers belong to inactive results. The source made the active and inactive calls. Cut-off read from the data, not from the text of the source: active = growth inhibition above about 70%; inactive = the rest.

On to `O=C1C=C[C@@H](COC2OC(CO)C(O)C(O)C2O)O1` (stereo partly drawn), for which the growth inhibition in assay [1] is 6.35%; in assay [2], -28.8%; in assay [3], 5.25%; in assay [4], 15.8%; in assay [5], 24.9%; in assay [6], 27.8%.
Take `CCOC(=O)C1=C(O)c2ccc(OC)cc2C(=O)C1=O`: the growth inhibition in assay [1] was -5.5%; in assay [2], -10.5%; in assay [3], 12.7%; in assay [4], 2.05%; in assay [5], -9%; in assay [6], 0.3%.
`C/C(=N\n1cc(-c2ccccc2)nc1N)c1ccccc1`: the growth inhibition in assay [1] was -2.8%; in assay [2] it was 4.2%; in assay [3], 6%; in assay [4] it was 13.5%; in assay [5], 20.6%; in assay [6] it was 13.1%.
For the compound `CCN(CC)C(=O)C1CCN(CCC(=O)Nc2ccccc2)CC1`, the growth inhibition in assay [1] was 8.4%; in assay [2] it was -7.6%; in assay [3] it was 12.9%; in assay [4], -16.1%; in assay [5], 5.15%; in assay [6] it was 7.15%.
As to `CN(C)CCSC(CO)c1ccccc1` (stereo not drawn), the growth inhibition in assay [1] is -12.7%; in assay [2], -13.4%; in assay [3], 2.85%; in assay [4] it was 9.2%; in assay [5] it was -1.15%; in assay [6], -6.5%.
Regarding `CCCCCCCCCCCCCCCCOc1ccc(OCCCCCCCCCCCCCCC)cc1`, the growth inhibition was 42.2% in assay [1]; -8.2% in assay [2]; 31.6% in assay [3]; -24.7% in assay [4]; 5.35% in assay [5]; -1.1% in assay [6].
Turning to `O=[N+]([O-])c1ccc(C=NC23CC4CC(CC(C4)C2)C3)cc1`, the growth inhibition in assay [1] is -8.05%; in assay [2], -11.1%; in assay [3], -0.35%; in assay [4], 14.2%; in assay [5] it was 5.55%; in assay [6], -3.9%.
Take `O=C(O)c1[nH]c2c(=O)[nH]c(=O)[nH]c2c1Br`: the growth inhibition in assay [1] was 5.25%; in assay [2], -2.8%; in assay [3], -15.9%; in assay [4], -4.35%; in assay [5] it was 2.15%; in assay [6], 15%.
As to `O=C(O)Cc1cccc2c(=O)cc(Cc3ccccc3)oc12`, the growth inhibition is -13.8% in assay [1]; -16.6% in assay [2]; -11.5% in assay [3]; 6.6% in assay [4]; 20.1% in assay [5]; -15% in assay [6].
As to `COc1cc(C(=O)Nc2ccc(S(=O)(=O)Nc3nc(C)cc(C)n3)cc2)cc(OC)c1OC`, the growth inhibition in assay [1] is -10.7%; in assay [2], -21.9%; in assay [3] it was -6.65%; in assay [4], 10.7%; in assay [5] it was -4.9%; in assay [6], -10.4%.
Take `Oc1c(Cl)cc(N=Cc2ccc(N(CCCCl)CCCCl)cc2Cl)cc1Cl`: the growth inhibition in assay [1] was 84.6% (active); in assay [2], 41%; in assay [3] it was 93.7% (active); in assay [4], 75.2% (active); in assay [5], 54.7%; in assay [6] it was 84% (active).
Take `O=C=Nc1cc(Cl)ccc1Cl`: the growth inhibition in assay [1] was 38.5%; in assay [2], 21.8%; in assay [3], 17.4%; in assay [4] it was -24.4%; in assay [5] it was 7.95%; in assay [6] it was 28.9%.
On to `COc1ccc(C(O)C2CCCN(C)S2(=O)=O)cc1` (stereo not drawn), for which the growth inhibition in assay [1] is 13.4%; in assay [2] it was 21.9%; in assay [3], 2.75%; in assay [4], 15.5%; in assay [5], 30.6%; in assay [6], 15.6%.
Regarding `CCN1C(=O)N(CC)C2(CC(=O)c3ccccc3O2)C1=O` (stereo not drawn), the growth inhibition is 15.2% in assay [1]; -3.45% in assay [2]; 20.2% in assay [3]; 7.15% in assay [4]; 20.1% in assay [5]; 19.6% in assay [6].
As for `N#CC1(c2nc3ccccc3o2)C(=O)C(=O)N(C2C3CC4CC(C3)CC2C4)C(=O)C1=O` (stereo not drawn), the growth inhibition in assay [1] was -8.65%; in assay [2], 6.05%; in assay [3] it was -39.1%; in assay [4], 16.2%; in assay [5], -5.75%; in assay [6] it was -9.35%.
Take `CC1(C)OCN(c2ccc(Cl)cc2)Cn2c1nc1ccccc12`: the growth inhibition is -6.65% in assay [1]; 8.2% in assay [2]; -22.8% in assay [3]; 2.5% in assay [4]; -25.9% in assay [5]; -9.25% in assay [6].
On to `O=Cc1ccccc1CCn1c(=O)c2cc3c(=O)n(CCc4ccccc4C=O)c(=O)c3cc2c1=O`, for which the growth inhibition in assay [1] is 33.7%; in assay [2], 18.9%; in assay [3], 11.8%; in assay [4], -11.8%; in assay [5], -4.35%; in assay [6], 18.8%.
As for `Cc1ccc(S(=O)(=O)OCCN2C(=O)CCC2=O)cc1`, the growth inhibition is 12.8% in assay [1]; 8.8% in assay [2]; 4.65% in assay [3]; 9.5% in assay [4]; -0.95% in assay [5]; 15.8% in assay [6].
For `Cc1cc(=O)[nH]c(N/N=C/c2ccco2)n1`, the growth inhibition in assay [1] was -20.8%; in assay [2] it was -48.8%; in assay [3], -16.8%; in assay [4], 6.75%; in assay [5], -33.8%; in assay [6] it was -15.3%.
`CCCCCNC(=O)C(C)O` (stereo not drawn): the growth inhibition in assay [1] was 5.6%; in assay [2] it was -8.3%; in assay [3] it was -9.7%; in assay [4] it was -30.5%; in assay [5] it was -2.2%; in assay [6], 14.6%.
Regarding `O=C(c1ccccc1)c1cc(Cl)ccc1NCn1nnc2ccccc21`, the growth inhibition in assay [1] is -47.9%; in assay [2], -22.1%; in assay [3], -40.8%; in assay [4] it was -21.8%; in assay [5], -49.5%; in assay [6] it was -30.1%.
With `CN1N(c2ccccc2)C(=O)C2=NC=C(C(=O)c3ccccc3)C(=N)C21C` (stereo not drawn), the growth inhibition in assay [1] was 6.2%; in assay [2], -1.6%; in assay [3] it was 22.1%; in assay [4], 19.9%; in assay [5], 7.7%; in assay [6] it was 16.8%.
On to `CC1(C)OCC(C2CCC3(C)C4=CCC5C(C)(C)C(O)CCC5(C)C4CCC23C)CC(O)C1O` (stereo not drawn), for which the growth inhibition in assay [1] was 59.6%; in assay [2], 57%; in assay [3], 72.3% (active); in assay [4], 76.5% (active); in assay [5], 64.8%; in assay [6], 31.9%.
For `CCO[Si](OCC)(OCC)c1ccccc1`, the growth inhibition in assay [1] is -28.7%; in assay [2] it was -21.3%; in assay [3] it was -10.7%; in assay [4], -5.85%; in assay [5] it was -14.5%; in assay [6] it was -15.8%.
`COC1OC(CO)C(OC(=O)Nc2ccccc2)C(OC(=O)Nc2ccccc2)C1O` (stereo not drawn): the growth inhibition in assay [1] was -16.9%; in assay [2] it was -10.7%; in assay [3], -1.4%; in assay [4], -38.1%; in assay [5] it was 2.7%; in assay [6] it was -8.15%.
Take `CCN(CC)c1cc(-c2ccccc2)oc(=O)c1Cl`: the growth inhibition in assay [1] was 25.8%; in assay [2], -10.3%; in assay [3], 13.6%; in assay [4] it was 9.4%; in assay [5], 16.5%; in assay [6], 20.6%.
On to `CCC(N)(C(=O)O)C(C)C` (stereo not drawn), for which the growth inhibition in assay [1] is -25.7%; in assay [2], -8.65%; in assay [3] it was -12.1%; in assay [4], -0.45%; in assay [5], 8.4%; in assay [6], -3.75%.
Take `CCc1ccc(CC)c(OC)c1`: the growth inhibition was 16.6% in assay [1]; -1.8% in assay [2]; 0.4% in assay [3]; -27.2% in assay [4]; -11.1% in assay [5]; 18.7% in assay [6].
Turning to `Clc1ccc(-c2cc(-c3ccc(Cl)cc3)n(-c3ccccc3)n2)cc1`, the growth inhibition is -17.5% in assay [1]; -33.9% in assay [2]; -24.2% in assay [3]; 4% in assay [4]; 6.55% in assay [5]; -9.2% in assay [6].
Turning to `O=C1OC(c2ccccc2)=N/C1=C\c1cc2c(cc1Cl)OCO2`, the growth inhibition was 4.05% in assay [1]; 11.7% in assay [2]; 16.1% in assay [3]; -25.3% in assay [4]; -5.7% in assay [5]; 20.1% in assay [6].
For the compound `C#CCC1CCCC/C1=N\Nc1ccc([N+](=O)[O-])cc1[N+](=O)[O-]` (stereo not drawn), the growth inhibition in assay [1] was 2.25%; in assay [2], 3.2%; in assay [3] it was -4.4%; in assay [4], -1.75%; in assay [5] it was 4.4%; in assay [6], 4.1%.
Turning to `O=C(CC(C(=O)c1ccc(F)cc1)c1ccsc1)c1cccs1` (stereo not drawn), the growth inhibition is 13.8% in assay [1]; 2.3% in assay [2]; 26.8% in assay [3]; 16.5% in assay [4]; 8.5% in assay [5]; 3% in assay [6].
For the compound `CCCCCC(=O)OC`, the growth inhibition in assay [1] was 4.75%; in assay [2], -8.15%; in assay [3], -28.4%; in assay [4], -17.1%; in assay [5], -11.2%; in assay [6], 10.8%.
Regarding `COc1ccc(-c2c3c(n(C4OC(COC(C)=O)C(OC(C)=O)C(OC(C)=O)C4OC(C)=O)c(=S)c2C#N)CCC3)cc1` (stereo not drawn), the growth inhibition in assay [1] is 28.8%; in assay [2], 35%; in assay [3], 43.3%; in assay [4] it was 32%; in assay [5], 46.8%; in assay [6], 20.9%.
`CCOC(=O)c1ccc(NC(=O)Oc2ccc(C=O)cc2OC)cc1`: the growth inhibition in assay [1] is 5.7%; in assay [2], 5.3%; in assay [3] it was 7.85%; in assay [4] it was 11%; in assay [5], 20.1%; in assay [6], 7.2%.
Regarding `COC(=O)c1ccc(C(=O)O)cc1`, the growth inhibition in assay [1] is 5.35%; in assay [2] it was -2.65%; in assay [3], -8.15%; in assay [4] it was -6.55%; in assay [5] it was 0.65%; in assay [6], -6.5%.
Turning to `Oc1ccccc1CNCCNCc1ccccc1O`, the growth inhibition was -12.2% in assay [1]; -14.1% in assay [2]; 1.6% in assay [3]; 17.6% in assay [4]; -4.5% in assay [5]; -36.2% in assay [6].
With `Cn1ncc2c(=O)[nH]c(N)nc21`, the growth inhibition in assay [1] is 6.65%; in assay [2], 31.2%; in assay [3], -19.6%; in assay [4], 1.2%; in assay [5], -3.15%; in assay [6] it was -5.85%.

For the origin of these results see PubChem BioAssay (NCI).
